Screening results from PubChem BioAssay.
Only some compounds are listed: those with a hit (about 1% of all), similar ones and a draw of the others.
MKP-1 inh: MKP-1 phosphatase inhibitors, primary screen, biochemical, in vitro; Dual specificity protein phosphatase 1 (Homo sapiens), P28562; actives 0.15% (n = 65,000); recombinant MKP-1, OMFP hydrolysis fluorescence; inhibition, %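 (compounds tested at a single concentration somewhere between 10 and 100 µM)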;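 active means inhibition above about 50%, limit read from the data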;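 further: 0% = DMSO max control wells and 100% = wells with enzyme stopped by NaOH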
ROCK2 inh: inhibitors of human ROCK2 kinase, primary screen, biochemical, high-throughput, luminescence. Rho-associated protein kinase 2 (Homo sapiens), O75116. purified ROCK2, Kinase-Glo ATP depletion luminescence. inhibition, % at 6 µM. actives 0.35% (n = 60,000);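 active means inhibition above the screen-wide mean inhibition plus 3 SD, cut at about 18% in these data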;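 further: plate controls were DMSO wells for no effect and Y-27632 control wells after no-enzyme background subtraction for full effect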
Cdc25B block: inhibitors of Cdc25B phosphatase catalytic domain, primary screen, biochemical, OMFP fluorescence | M-phase inducer phosphatase 2 (Homo sapiens), P30305 | recombinant Cdc25B, OMFP fluorescence Ex485/Em525 | inhibition, %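 (compounds tested at 10 µM final in the well)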 | actives 0.1% (n = 65,000); in the data active means inhibition above about 50%
Target sequence (P30305 whole entry, looked up, the tested form may be a part): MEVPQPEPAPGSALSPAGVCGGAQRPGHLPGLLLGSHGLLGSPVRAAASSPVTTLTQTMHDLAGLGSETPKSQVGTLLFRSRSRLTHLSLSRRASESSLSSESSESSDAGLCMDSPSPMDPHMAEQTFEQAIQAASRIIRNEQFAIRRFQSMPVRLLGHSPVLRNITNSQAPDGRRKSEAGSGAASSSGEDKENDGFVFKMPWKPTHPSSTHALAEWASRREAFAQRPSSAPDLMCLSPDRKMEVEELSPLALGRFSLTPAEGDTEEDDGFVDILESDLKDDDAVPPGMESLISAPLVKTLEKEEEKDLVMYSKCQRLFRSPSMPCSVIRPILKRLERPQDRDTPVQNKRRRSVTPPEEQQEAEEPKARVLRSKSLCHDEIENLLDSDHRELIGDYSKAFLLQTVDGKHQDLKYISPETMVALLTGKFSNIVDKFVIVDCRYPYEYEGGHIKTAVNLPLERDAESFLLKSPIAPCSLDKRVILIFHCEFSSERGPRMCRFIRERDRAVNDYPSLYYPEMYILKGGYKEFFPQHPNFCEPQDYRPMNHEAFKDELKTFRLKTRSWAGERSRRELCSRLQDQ
JNK3 blocker: JNK3 kinase activity inhibitors, primary screen, biochemical, human, purified enzyme. Mitogen-activated protein kinase 10 (Homo sapiens), P53779. HTS. inhibition, % at 8 µM. actives 0.61% (n = 60,000). AID 746, 2007; in the data active means inhibition above about 17%;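 further: 0% = DMSO and 100% = reference inhibitor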
Hsp90 inh: tumor Hsp90 inhibitors, primary screen, cell lysate, fluorescence polarization, NCI-N417 lysate; Cy3B-geldanamycin FP displacement; inhibition, % at 30 µM; actives 0.35% (n = 64,000);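 active means inhibition above 50%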;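 further: 0% = tracer plus lysate wells and 100% = tracer alone without lysate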
PKA inh: inhibitors of human PKA kinase activity, primary screen, biochemical, ATP-depletion luminescence, Kemptide substrate | PKA Kemptide phosphorylation, Kinase-Glo ATP luminescence | AID 524, 2006 | actives 0.1% (n = 65,000) | inhibition, % at 6 µM | cAMP-dependent protein kinase catalytic subunit alpha (Homo sapiens), P17612;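 active means inhibition above the screen-wide mean inhibition plus 3 SD, cut at about 21% in these data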
An asterisk follows results filed as active; . = not tested or not shown.

SMILES	MKP-1 inh	ROCK2 inh	Cdc25B block	JNK3 blocker	Hsp90 inh	PKA inh
CCCCCCCCCCCCCCCCCCNC(=O)OCC(COP(=O)([O-])OCC[n+]1ccsc1)OC (centres undefined)	.	.	.	.	2	.
CCN(CC)CCNC(=O)CCCCn1c(=S)[nH]c2c([nH]c3ccc(OC)cc32)c1=O	0	30*	6	1	0	13
CCc1cc2c(=O)n(-c3ccccc3)cnc2s1	-12	1	-18	8	-1	6
CCCC(C)N(CC)CCNc1cc(OC)cc2cccnc12 (centres undefined)	.	.	.	.	46	.
CCSC1(SCC)N=C(N)C2(C#N)C(c3ccccc3)NC(C)=C(C)C12C#N (centres undefined)	2	2	2	4	-2	3
CC(/C=C/c1cccc(Oc2ccc(F)cc2)c1)N(O)C(N)=O (centres undefined)	.	.	.	.	14	.
O=C1CC(N2CCN(Cc3ccccc3)CC2)C(=O)N1c1ccccc1 (centres undefined)	10	3	-3	4	-3	7
c1ccc(CNc2ncnc3c2cnn3-c2ccccc2)cc1	-17	8	7	21*	-3	13
Cn1c(C(=O)N2CCCC(C(=O)N3CCN(C(=O)c4ccco4)CC3)C2)cc2sccc21 (centres undefined)	6	84*	-6	-3	-1	-7
O=C(Cn1cnc2ccccc2c1=O)NCCC(=O)Nc1ccc2c(c1)OCCO2	7	3	-11	4	86*	-8
O=C(Nc1ccccn1)c1ccc2ccccc2n1	-1	-4	70*	6	-3	-6
COc1cc2c(cc1OC)[C@@H](c1ccccc1)CN(C)CC2	.	.	.	.	0	.
N[C@@H](CCCC(=O)O)C(=O)O	.	.	.	.	-3	.
CC1(NCC(O)COc2cccc3[nH]ccc23)CCC(C(C)(C)NC(=O)CBr)CC1 (centres undefined)	.	.	.	.	-1	.
CCc1c(C)[nH]c2ccccc2c1=O	-4	-5	11	-6	0	-2
Nc1ccc(-n2c(N)c(C(=O)NCc3ccc4c(c3)OCO4)c3nc4ccccc4nc32)cc1	19	3	-2	21*	-8	0
CC1CCN(Cc2nc3c(c(=O)n(C)c(=O)n3C)n2CCN2CCOCC2)CC1	-2	.	-14	.	.	-2
CC(C)C(NC(=O)C1CCCCC1)C(=O)Nc1ccncc1 (centres undefined)	3	76*	-10	-1	-5	14
CC(C)C(NC(=O)C1CCCCC1)C(=O)Nc1ccc2c(c1)OCCO2 (centres undefined)	2	1	-5	2	3	3
O=C1CC(N2CCN(CCc3ccccn3)CC2)C(=O)N1c1ccc(Cl)cc1 (centres undefined)	12	-4	59*	-3	-1	-8
CS(=O)(=O)N1CCN(c2ccccc2NC(=O)Cc2ccccc2)CC1	10	6	5	17*	2	11
CCCCCCCCCCCCCCCC(=O)OC(CC(=O)O)C[N+](C)(C)C (centres undefined)	.	.	.	.	-1	.
CCOC(=O)C(CC)n1cnc2sc3c(c2c1=O)CCC3 (centres undefined)	-24	3	84*	-7	2	-2
Cc1nc2sccn2c1-c1nc(-c2cc3ccccc3o2)cs1	40	3	-7	6	-9	6
CCOc1cc(C2NC(=O)NC(C)=C2C(=O)OCc2ccccc2)ccc1O (centres undefined)	-5	-2	10	19*	-4	0
COc1ccc(CCNC[C@@H](O)c2ccc(O)cc2)cc1OC	.	.	.	.	0	.
Cc1ccc(NC(=O)CSc2nnc(Cc3cccn3C)n2-c2ccc(F)cc2)cc1	16	1	-5	1	3	6
CC(C)=CCC/C(C)=C/CC/C(C)=C/CSc1ccccc1C(=O)O	.	.	.	.	3	.
COc1cc(C2NC(=O)NC(C)=C2C(=O)OCc2ccccc2)ccc1O (centres undefined)	13	8	-6	20*	-2	11
